Source: PubChem (National Center for Advancing Translational Sciences (NCATS))
ALDH1A1 block = inhibitors of human aldehyde dehydrogenase 1A1; Potency, µM (highest dose often 75.3 µM), usual class: inhibitors; Purified ALDH1A1, NADH fluorescence, propionaldehyde substrate; AID 1030; P00352; hit rate 7.3% among 220,000
Target sequence (P00352 whole entry, looked up): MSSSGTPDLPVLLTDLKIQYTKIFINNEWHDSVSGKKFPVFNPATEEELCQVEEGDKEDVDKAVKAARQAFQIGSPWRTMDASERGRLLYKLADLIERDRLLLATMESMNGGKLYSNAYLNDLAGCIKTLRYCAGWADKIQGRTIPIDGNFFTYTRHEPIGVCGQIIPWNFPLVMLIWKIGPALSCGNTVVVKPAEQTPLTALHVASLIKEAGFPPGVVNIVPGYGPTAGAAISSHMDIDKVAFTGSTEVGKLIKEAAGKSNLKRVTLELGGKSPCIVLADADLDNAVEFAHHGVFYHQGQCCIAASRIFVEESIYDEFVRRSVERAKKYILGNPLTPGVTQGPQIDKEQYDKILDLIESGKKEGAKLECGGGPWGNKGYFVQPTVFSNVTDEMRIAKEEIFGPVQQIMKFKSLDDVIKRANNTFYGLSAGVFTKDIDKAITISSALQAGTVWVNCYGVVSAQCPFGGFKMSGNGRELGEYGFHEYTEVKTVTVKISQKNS
HPGD block = HPGD (human) dehydrogenase inhibition. Potency, µM, most hits filed as inhibitors. hit rate 4.3% among 150,000. AID 894. purified HPGD, NADH fluorescence kinetic, PGE2 substrate
Target sequence (P15428 whole entry, looked up): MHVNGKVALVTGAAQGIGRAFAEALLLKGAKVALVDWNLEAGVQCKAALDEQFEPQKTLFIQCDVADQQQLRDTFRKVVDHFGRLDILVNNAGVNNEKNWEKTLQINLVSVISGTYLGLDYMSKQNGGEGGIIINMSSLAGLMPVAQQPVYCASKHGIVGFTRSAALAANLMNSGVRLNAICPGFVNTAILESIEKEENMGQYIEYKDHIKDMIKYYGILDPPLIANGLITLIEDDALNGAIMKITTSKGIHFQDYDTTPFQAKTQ
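20 nM HPGD preincubated 15 min at room temperature with compound in 50 mM Tris-HCl pH 8, 0.01% Tween 20. Started with 1 mM NAD+ and 30 uM prostaglandin E2; NADH fluorescence (360/450 nm) read 5 times over 30-s intervals, last minus first.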
HTT cytoprotect = protects HTT-Q103 PC12 cells, measured by ATP; PC12 HTT-Q103 induced, cytoprotection, ATP luminescence, 40 h; hit rate 0.14% among 230,000; Potency, µM (top dose mostly 56.4 µM), actives largely listed as activators; active = well fitted curve in the direction sought with a large enough effect; inconclusive = small, poorly fitted or top-dose-only effect, or another doubt; inactive = no such curve, though single readings can be large; an effect the other way counts as inactive or inconclusive; note: nearly all actives have a fitted effect of over 45% in size
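PC12 cells stably carrying ecdysone-inducible Htt exon 1 (Q103)–GFP were induced with 100 nM tebufenozide (final) alongside library compounds in a dose series. Cytoprotection was scored as retained ATP by ATPlite luminescence.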
HTT aggregate = reduces HttQ103-GFP aggregates in PC12 cells. Potency, µM (top dose mostly 46.1 µM), usual class: inhibitors. PC12 HttQ103-GFP aggregates, Acumen cytometry, 40 h. AID 1688. hit rate 1.1% among 220,000; active = well fitted curve in the direction sought with a large enough effect; inconclusive = small, poorly fitted or top-dose-only effect, or another doubt; inactive = no such curve, though single readings can be large; an effect the other way counts as inactive or inconclusive; note: nearly all actives have a fitted effect of over 60% in size
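Ecdysone-promoter PC12 model expressing HTT exon 1 Q103 fused to GFP, induced by tebufenozide at 100 nM final. Compounds titrated; aggregates sized 1–25 µm scored on a 488 nm laser cytometer.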
Lamin A splicing = changes lamin A minigene splicing in HeLa cells; HeLa LMNA splicing GFP/RFP minigene ratio, 48 h; Potency, µM (top dose mostly 46.1 µM), most hits filed as inhibitors; hit rate 0.01% among 200,000; AID 1487; active = well fitted inhibition curve with a large enough effect in the signal ratio, with a control signal flat, not every such curve was filed as active; inconclusive = small, poorly fitted or top-dose-only effect, or effect the other way, or a change in a side signal; the % refers to the signal ratio
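Read-out is the ratio of GFP to DsRed2 object intensity, acquired by 488 nm laser-scanning cytometry on HeLa lamin A-EGFP minigene reporter cells. Compound incubation 48 hrs at 37 °C in Opti-MEM with 2% FBS; DMSO 0.5% final.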
Hits are given with their value; - = inactive; ? = inconclusive; . = no result given; ! = not active in a repeat; [ ] = dose if it differs, or a comment. The list is not random: actives were taken first. Their share in the collection is about 8.8%. Unless noted, calls come from the whole dose curve; as a rule, active = well fitted inhibition curve with a large enough effect (not every such curve was filed as active); inconclusive = small, poorly fitted or top-dose-only effect, or another doubt; inactive = no such curve, though single readings can be large or run the other way.

SMILES | ALDH1A1 block | HPGD block | HTT cytoprotect | HTT aggregate | Lamin A splicing
CCC(C)N1C(=O)/C(=C/c2ccc3c(c2)CCN3CCCCl)C(=O)NC1=S (configuration not stated) | 0.22µM | 25µM | -[10 µM] | - | ?
CCN(CC)CCN=Cc1c(O)n(Cc2ccco2)c(=O)[nH]c1=O | - | . | -[10 µM] | -[9.22 µM] | .
NC(=O)C1=CN(C2OC(COP(=O)(O)OP(=O)(O)OC[C@H]3O[C@@H](n4cnc5c(N)ncnc54)[C@H](OP(=O)(O)O)[C@H]3O)C(O)C2O)C=CC1 (some centres not stated) | - | - | . | . | ?
Cc1cc(SCc2sc(-c3ccc(C(F)(F)F)c(F)c3)nc2C)ccc1OCC(=O)O | ? | 10µM | - | . | .
CC(C)[C@]1(O)[C@@H](OC(=O)c2ccc[nH]2)[C@]2(O)[C@@]3(C)C[C@@]4(O)O[C@@]5([C@H](O)[C@@H](C)CC[C@]35O)[C@]2(O)[C@]41C | -[13.5 µM] | - | -[10 µM] | . | .
CCN(CC)C(=O)c1ccc(NC(=O)Cn2nc(C)c3ccccc3c2=O)cc1 | ? | 10µM | - | - | -
CCCCCCCCOC(=O)c1ccccc1C(=O)OCCCCCCCC | 25µM | - | - | - | ?
CCN(CC)c1ncnc2c1ncn2[C@@H]1O[C@@H](COP(=O)(O)OP(=O)(O)C(Br)(Br)P(=O)(O)O)[C@H](O)[C@H]1O | - | - | - | . | .
O=C(N/N=C/C1C(=O)NC(=S)N(c2ccccc2)C1=O)c1cc(Br)c(O)c(Br)c1 (configuration not stated) | 13µM | . | - | - | .
O=C=NC1CCCCC1 | 28.2µM! | - | - | . | .
N#CC(C#N)=NNc1ccc(OC(F)(F)F)cc1 | 2.8µM | - | - | . | .
CC/C(=C\C=C\[C@@H]1C=C[C@@H]2CCC[C@H]2[C@@H]1C(=O)c1ccc[nH]1)[C@@H]1O[C@@H]([C@@H](C)C(=O)O)CC[C@@H]1C | - | - | -[10 µM] | 11µM | ?
CCCN(CC#CCOc1ccc(OC)cc1)CCC | 20µM | - | - | - | -
O=C1NC(=O)C(=Cc2ccc(-c3cc(Cl)ccc3[N+](=O)[O-])o2)C(=O)N1 | 22µM | . | - | - | ?
O=c1ccc2cc(O[C@@H]3O[C@@H](CO)[C@@H](O)[C@@H](O)[C@H]3O)c(O)cc2o1 | . | . | - | . | .
CCCOC(=O)c1ccccc1C(=O)OCCC | ? | - | - | . | .
O=[N+]([O-])c1ccc2nc(CCCc3nc4ccc([N+](=O)[O-])cc4[nH]3)[nH]c2c1 | 14µM | . | . | . | ?
O=C1NC(=O)C(=Cc2ccc(-c3ccccc3[N+](=O)[O-])o2)C(=O)N1 | . | . | -[10 µM] | -[9.22 µM] | .
COc1cccc(N=Nc2c(O)[nH]c(=S)[nH]c2=O)c1 | 25µM | . | -[10 µM] | -[9.22 µM] | .
CC([C@H](O)c1ccccc1)N(C)C (some centres not stated) | 20µM | - | - | - | -
CCC(=NCc1ccc2c(c1)OCO2)c1c(O)n(C2CCCCC2)c(=O)[nH]c1=O | 13µM | - | -[10 µM] | ? | -
COc1cc2ccccc2c2cc([N+](=O)[O-])oc12 | -[13.5 µM] | - | -[10 µM] | . | .
O=C1NC(=O)C(=Cc2ccc(OCC(=O)N3CCOCC3)cc2)C(=O)N1 | 5µM | - | . | - | ?
CCc1cc2c(N3CCN(C)CC3)ncnc2s1 | - | - | -[10 µM] | ? | -
Oc1cccc[c]1[Hg][Cl] | . | . | - | 8.9µM | .
SMILES | ALDH1A1 block | HPGD block | HTT cytoprotect | HTT aggregate | Lamin A splicing
O=C(OCCCCN1C(=O)c2ccccc2C1=O)c1ccc(Br)o1 | ? | 16µM | -[10 µM] | - | ?
N#C/C(=C\c1ccc(O)cc1)C(=O)O | ? | ? | . | . | -
COc1cc(CCN)c(OC)c(OC)c1 | -[13.5 µM] | - | -[10 µM] | . | .
O=C(O)C[O][Sb][O]CC(=O)O | -[13.5 µM] | - | -[10 µM] | . | .
N#C/C(=C\c1cccc(O)c1)C(=O)O | - | - | . | . | -
O=C(O)CCC1NCC2CC1CN1CCCCC21 (configuration not stated) | - | - | . | . | -
COC(=O)NC(=S)Nc1ccccc1NC(=S)NC(=O)OC | 10µM | - | - | . | ?
COC1=CC(=O)O[C@@H](/C=C/c2ccc3c(c2)OCO3)C1 | 25µM | - | - | . | .
O=C(O)c1cc(Cl)ccc1Cl | ? | - | - | . | .
O=C(CCl)c1ccc(Cl)cc1Cl | 0.16µM | - | - | . | .
O=C1OC(c2cc(I)c(O)c(I)c2)(c2cc(I)c(O)c(I)c2)c2ccccc21 | - | 11.2µM | ? | . | .
CSc1ccc(C(=O)C(C)(C)N2CCOCC2)cc1 | 8.9µM | - | - | - | -
COc1c(C(C)(C)C)cc([N+](=O)[O-])c(C)c1[N+](=O)[O-] | ? | - | - | . | .
CCOC(=O)c1c(/N=C/C2C(=O)NC(=S)NC2=O)sc2c1CCC2 | 18µM | . | - | - | -
CN1C(=O)N(C)C(=O)C2(Cc3ccccc3N3CCOCC32)C1=O (configuration not stated) | 20µM | - | -[0.074 µM] | - | -
O=C(c1cc(C(=O)NCc2ccccc2)c(=O)n(Cc2ccccc2)c1)c1cc(Cl)ccc1O | ? | 16µM | . | ? | ?
O=C(O)CS(=O)(=O)C(c1ccccc1)c1ccccc1 | -[13.5 µM] | - | -[10 µM] | . | .
O=C(CN1C(=O)CN=C(c2ccccc2Cl)c2cc(Cl)ccc21)NCc1ccco1 | - | - | - | - | -
C=CCn1c(O)c(C(C)=Nc2ccc(C(=O)OCC)cc2)c(=O)[nH]c1=O | 32µM | - | -[0.074 µM] | - | -
CCOC(=O)c1c(/N=C/C2C(=O)NC(=S)NC2=O)sc(C)c1C | 20µM | . | . | - | .
CC(C)[C@H](CO)Nc1nc(Nc2cccc(Cl)c2)c2ncn(C(C)C)c2n1 | ? | - | ? | . | .
CC(C)C[C@H]1C(=O)N2CCC[C@@H]2[C@]2(O)O[C@](NC(=O)[C@H]3C=C4c5cccc6[nH]cc(c56)C[C@H]4N(C)C3)(C(C)C)C(=O)N12 | . | . | - | . | .
C#CCN1C(C)=C(C(=O)CCO)[C@@H](c2cccc(-n3oo3)c2)C(C(=O)OC)=C1C | - | - | - | . | .
N#Cc1c(/N=C/C2C(=O)NC(=S)NC2=O)sc2c1CCCC2 | 22µM | . | . | - | .
CCN(CC)C(=O)c1ccc(NC(=O)CSc2nnnn2-c2cc(OC)ccc2OC)cc1 | 8.9µM | 8.9µM | - | - | -
SMILES | ALDH1A1 block | HPGD block | HTT cytoprotect | HTT aggregate | Lamin A splicing
CC1(C)CC(=O)C2=C(C1)OC(N)=C([N+](=O)[O-])C2c1ccc(C#N)s1 (configuration not stated) | 20µM | . | -[10 µM] | -[9.22 µM] | .
CCn1c(=O)oc2cc(NC(=O)CCl)ccc21 | 1.6µM | . | - | -[9.22 µM] | ?
O=C1CN=C(c2ccccc2)c2cc([N+](=O)[O-])ccc2N1 | - | 25µM | - | - | ?
CCOC(=O)c1c(C)n(Cc2ccco2)c2ccc(O)cc12 | 4µM | 22µM | - | - | -
CC(=O)O[C@@H]1C[C@@]2(C)C(c3ccoc3)C[C@H]3O[C@]32[C@]2(C)C(=O)C(O)=C3C(C)(C)C(=O)C=C[C@]3(C)C12 (some centres not stated) | - | - | . | . | .
COc1ccc(C(c2ccc(OC)cc2)C(Cl)(Cl)Cl)cc1 | 14µM! | - | - | . | -
O=C(O)[C@@H]1CSC(c2cccnc2)N1 (some centres not stated) | - | - | - | . | .
COc1cc2c(cc1OC)-c1c(OC)c(OC)c(CO)c3c1[C@H](C2)N(C)CC3 | . | . | - | . | .
